What all share (assay): NCI-60 one-dose screen, 48 h (100 = growth as untreated, 0 = no growth, -100 = all killed)
Common to all, as to settings: 10 µM unless noted

Assay [1] deals with SR leukemia.
In assay [2] the test system is RPMI-8226 leukemia.
Assay [3] relates to OVCAR-8 ovarian.
The subject of assay [4] is OVCAR-5 ovarian.
The test system of assay [5] is OVCAR-4 ovarian.
Assay [6] deals with SK-OV-3 ovarian.
Assay [7] relates to IGROV1 ovarian.
The test system of assay [8] is OVCAR-3 ovarian.
In assay [9] the test system is HS 578T breast.
In assay [10] the test system is T-47D breast.
Assay [11] concerns BT-549 breast.
Assay [12] has as its system MDA-MB-435 melanoma.
The test system of assay [13] is SW-620 colon.
Assay [14] deals with MCF7 breast.
Assay [15] relates to HCT-116 colon.
Assay [16] has as its system HCC-2998 colon.
In assay [17] the test system is KM12 colon.
Assay [18] deals with NCI/ADR-RES ovarian.

Each structure is given as a SMILES string. Compounds without any hit were thinned out: in the full panel of roughly 83,000, 20% have a hit.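 Results are percent growth after 48 hours of single-concentration exposure. 100 means growth as in untreated cells, lower positive values show inhibition; negative values down to -100 show cell death.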 Values without a mark were called inactive. Active and inactive are the calls of the source. How the source made its calls: active means growth percent below 10; inactive means the rest.

Consider `CCOC(=O)c1c(NC(=O)c2ccccc2C(F)(F)F)sc2c1CCC(=O)C2`, for which the growth was 24.2% in assay [1]; -6.12% (active) in assay [2]; 37.9% in assay [3]; 21% in assay [4]; 16.7% in assay [5]; 99.7% in assay [6]. Besides, the growth in [7] was 29%; in [8], 12.4%; in [9], 36.3%; in assay [10] it was 15%; in assay [11], 11.1%; in assay [12], 72.6%. The growth is 14.9% in assay [13]; 78.5% in [14]; 11% in assay [15]; 65.2% in assay [16]; 7.7% (active) in assay [17].

`CCn1c(SCC(=O)Nc2cccc(C(=O)/C=C/c3ccc(Br)cc3)c2)nc2ccccc2c1=O`: the growth in assay [1] is 74.3%; in assay [2] it was 5.53% (active); in assay [3], 96.4%; in assay [4] it was 95.8%; in [5] it was 93%; in assay [6], 106%. In addition, the growth in assay [7] is 86.8%; in [8], 90.7%; in [9] it was 98.3%; in assay [10], 90.7%; in assay [11], 85.7%; in [12], 99.2%. Besides, the growth was 80.9% in [13]; 21.5% in assay [14]; 28.4% in assay [15]; 95.3% in assay [16]; 96.5% in [17].

`COc1ccc(/C=C(\C#N)C(=O)N2c3ccccc3Sc3ccc(SC)cc32)cc1F`: the growth in assay [1] was 121%; in assay [2] it was 95.6%; in assay [3] it was 91.4%; in assay [4], 86.5%; in assay [5], 75.4%; in assay [6], 100%. The growth in assay [7] is 91.1%; in assay [8] it was 93.4%; in [9], 85%; in assay [10] it was 70.9%; in [11] it was 104%; in assay [12], 97.9%. For the same compound, the growth is 95.2% in [13]; 95.9% in assay [14]; 91.2% in [15]; 90.5% in [16]; 95.3% in assay [17].

For `Brc1ccccc1/C=N/Nc1nc(N/N=C/c2ccccc2Br)nc(N2CCOCC2)n1`, the growth is 63.9% in [1]; 65% in assay [2]; 96.6% in assay [3]; 111% in [4]; 96.2% in assay [5]; 114% in assay [6]. Besides, the growth was 89.7% in assay [7]; 85.2% in assay [8]; 114% in assay [9]; 79% in [10]; 107% in assay [11]; 97.7% in [12]. Moreover, the growth in assay [13] is 96.7%; in [14], 85.2%; in assay [15] it was 97.5%; in assay [16], 70.9%; in assay [17], 89.1%.

Consider `C=C(C)[C@@H]1CC[C@]2(COCCCNCCC#N)CC[C@]3(C)[C@H](CC[C@@H]4[C@@]5(C)CC[C@H](OCCCNCCC#N)C(C)(C)[C@@H]5CC[C@]43C)[C@@H]12`, for which the growth in assay [1] was -18.4% (active); in assay [2], 34%; in assay [3] it was 66.6%; in assay [4], 83.7%; in assay [5] it was 23.9%; in assay [6], 97.8%. Further, the growth in assay [7] was 72.1%; in [8] it was 71%; in assay [9] it was 72.6%; in assay [10] it was 53.3%; in assay [12], 56.4%; in assay [13], 64.7%. The growth in assay [14] is 32.5%; in [15] it was 24.7%; in assay [16] it was 31.8%; in [17], 64.4%.

For the compound `CC(=O)Nc1cccc(Nc2nc(N[C@@H](C)c3ccccc3)c3ccccc3n2)c1`, the growth was -43.4% (active) in assay [1]; -30.9% (active) in assay [2]; 39% in assay [3]; 18.6% in [4]; 17.5% in assay [5]; 53.6% in assay [6]. The growth in [7] is 18.4%; in [8] it was 13%; in assay [9], 1.68% (active); in assay [18], -0.0139% (active); in assay [10] it was 58.4%; in [12], -48.9% (active). Further, the growth is 20.4% in [13]; 8.63% (active) in assay [14]; 6.47% (active) in [15]; -6.49% (active) in [16]; 22.9% in assay [17].

As to `N/C(=N\C(N)=N\c1nc2ccccc2s1)c1ccc(C(F)(F)F)cc1`, the growth was 9.02% (active) in assay [1]; 46.5% in assay [2]; 55.8% in assay [3]; 105% in assay [4]; 94.6% in [5]; 124% in assay [6]. For the same compound, the growth is 80.5% in assay [7]; 91.2% in assay [8]; 86.9% in [9]; 69% in [10]; 101% in assay [11]; 93% in [12]. Moreover, the growth in [13] is 106%; in [14], 77.9%; in [15], 56.4%; in assay [16], 94%; in [17] it was 61.6%.

With `COc1ccc2[nH]cc(/C=N/Nc3nc4ccccc4s3)c2c1`, the growth in assay [1] was 45.5%; in assay [2] it was 47.2%; in assay [3], 67.1%; in [4], 73.2%; in assay [5] it was 67.2%; in assay [6] it was 65.7%. In addition, the growth in assay [7] is 29.8%; in assay [9], 60.6%; in [18], 66%; in assay [10], 2.18% (active); in [11], 58.7%; in [12] it was 66.2%. The growth is 74.7% in assay [13]; 22.5% in assay [14]; 46.8% in assay [15]; 41% in assay [16]; 13.6% in assay [17].

With `N#Cc1cccc(CN2CCC3=C(C2)C(=O)N(Cc2ccc(Cl)cc2)C2=NCCN23)c1`, the growth in [1] is 32.9%; in [2], 17%; in assay [3] it was 20.2%; in [4], 38.6%; in assay [5] it was 20.4%; in assay [6], 27.8%. Also, the growth in assay [7] is 54.4%; in assay [8] it was 23.4%; in [9], 45.5%; in assay [10] it was 23.7%; in assay [11], 45.4%; in assay [12], 19.9%. Also, the growth in assay [13] is 33%; in [14] it was 14.1%; in assay [15] it was 19.6%; in assay [16] it was 17.6%; in assay [17], 40.9%.

The values are drawn from PubChem BioAssay (NCI).
